Results filed as inconclusive are left out. Active and inactive are the calls of the source. How the source made its calls: active means hit-call score of the fitted dose curve at least 0.9, where 1 is the maximum; inconclusive means response in the unintended direction; inactive means score below 0.9.
Molecular target: rat Thyrotropin Releasing Hormone Receptor (TRH), Trhr (gene 25570) (UniProt Q01717)
Experiment: NVS_GPCR_rTRH: NovaScreen (NVS) G Protein-Coupled Receptor Assay for rat Thyrotropin Releasing Hormone Receptor (TRH) (AID 2283329);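 further: hit means lower bound tracer signal versus DMSO baseline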
Protocol: NVS_GPCR_rTRH is a biochemical, single-readout assay that uses extracted gene-proteins from Rat forebrain membranes in a tissue-based cell-free assay. Measurements were taken 4 hours after chemical dosing in a 48-well plate.NVS_GPCR_rTRH is one of one assay component(s) measured or calculated from the NVS_GPCR_rTRH assay. It is designed to make measurements of radioligand binding, a form of binding reporter, as detected with scintillation counting signals by Filter-based radiodetection technology.Data from the assay component NVS_GPCR_rTRH was analyzed into 1 assay endpoint. This assay endpoint, NVS_GPCR_rTRH, was analyzed in the positive analysis fitting direction relative to DMSO as the negative control and baseline of activity. Using a type of binding reporter, loss-of-signal activity can be used to understand changes in the binding as they relate to the gene Trhr. Furthermore, this assay endpoint can be referred to as a primary readout, because the performed assay has only produced 1 assay endpoint. To generalize the intended target to other relatable targets, this assay endpoint is annotated to the gpcr intended target family, where the subfamily is rhodopsin-like receptor.
Binding assays used specific radioligands (tritiated, iodinated) with non-radioactive competitive displacement ligands in agonist or antagonist protocols (as indicated) and various reference compounds and inhibitors to titrate specific binding to receptors and transporters. Most enzyme assays (CYPs, kinases, phosphatases, proteases, HDACs) used recombinant protein and specific substrates (fluorescence mostly, some colorimetric and radioactive) and inhibitors, followed by a biochemical separation of substrate and product. All assays for the biochemical HTS were initially run in duplicate at a single concentration (10 uM for CYP450 assays and 25 uM for all others). […] Each assay was run with positive and negative controls, and concurrent controls on every plate. The follow-up (secondary) screen tested active chemical-pairs in concentration series, as well as a few additional assays not tested in the primary screen, some selected negative inactives, and several cases re-run in the concentration series for confirmatory purposes.

Chain of rat Thyrotropin Releasing Hormone Receptor (TRH), Trhr (gene 25570) (Q01717 whole entry, looked up): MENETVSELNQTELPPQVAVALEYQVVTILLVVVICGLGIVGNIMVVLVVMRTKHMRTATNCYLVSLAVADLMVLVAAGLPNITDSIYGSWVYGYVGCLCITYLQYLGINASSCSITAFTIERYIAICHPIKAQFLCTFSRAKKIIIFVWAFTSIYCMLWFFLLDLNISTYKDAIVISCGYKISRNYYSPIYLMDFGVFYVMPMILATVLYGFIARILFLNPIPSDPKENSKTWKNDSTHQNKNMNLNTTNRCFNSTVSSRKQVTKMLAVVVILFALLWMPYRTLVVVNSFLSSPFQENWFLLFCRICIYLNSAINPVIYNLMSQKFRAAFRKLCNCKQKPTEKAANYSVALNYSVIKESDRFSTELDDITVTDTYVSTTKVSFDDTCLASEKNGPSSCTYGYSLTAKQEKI

outcome, inactive:
C=CCOc1nc(OCC=C)nc(OCC=C)n1
NCCCN1CCOCC1
CC1COc2ccccc2N1C(=O)C(Cl)Cl (configuration not stated)
OCCN1CCNCC1
O=C(O)c1ccc(C(=O)O)cc1
CCN(CC)c1ccc2c(-c3ccccc3C(=O)O)c3ccc(=[N+](CC)CC)cc-3oc2c1
C=C(C)C(=O)O
CN(C)CCCN
CC(C)(C#N)c1cc(Cn2cncn2)cc(C(C)(C)C#N)c1
O=C(Cl)c1cccc(C(=O)Cl)c1
CC1(C)[C@@H]2CC[C@@]1(C)[C@H](O)C2
CCCC/C=C\CCCCCCCCCC=O
CC1=CC(=O)NS(=O)(=O)O1
CC(C)C[C@H]1C(=O)N2CCC[C@H]2[C@]2(O)O[C@](NC(=O)[C@@H]3C=C4c5cccc6[nH]c(Br)c(c56)C[C@H]4N(C)C3)(C(C)C)C(=O)N12
C[Si](O[Si](C)(C)C)O[Si](C)(C)C
OCCOCCOCCOCCO
CCCCCCCCCCCCN

— PubChem BioAssay (EPA / NIEHS)
